{
  "source": "PubChem BioAssay AID1076",
  "about": "(NMMLSC, 2008)",
  "note": "Unmarked numbers belong to inactive results.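 The calls were made as follows: active = cell event count below 40, meaning activity score above 60 where score is 100 minus count; inactive = the rest.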",
  "data": [
    {"experiment": "LNCaP cell loss by flow event count, confirmation, cytotoxicity control for prostate differentiation activator project, single point (AID 1076);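 also: counts scatter-gated live cells after medium removal discards detached dead cells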", "conditions": "flow cytometry event count, 4 d, at 100 µM, stronger effect = lower value", "values": [
      {"smiles": "Cc1ccc(CNc2nc3ccccc3n3nnnc23)cc1", "cell event count": 245},
      {"smiles": "Cc1cc(NC(=O)c2noc3c2CCc2ccccc2-3)n(-c2ccccc2)n1", "cell event count": 146},
      {"smiles": "CCOc1ccccc1NC(=O)c1nc[nH]c1C(=O)Nc1ccccc1OCC", "cell event count": 20},
      {"smiles": "O=C(CCN1C(=O)COc2ccccc21)NCCCN1CCN(c2ccccc2F)CC1", "cell event count": 186},
      {"smiles": "CCc1ccc(-c2nc(CN3CCC(C(=O)N4CCN(c5ccccn5)CC4)CC3)c(C)o2)cc1", "cell event count": 10},
      {"smiles": "Cc1oc(-c2cccc(Cl)c2)nc1CN1CCC(C(=O)NCC2CCCO2)CC1", "note": "(stereo not given)", "cell event count": 174},
      {"smiles": "COc1cccc(-c2cc(C(=O)N3CCN(C(c4ccccc4)c4ccccc4)CC3)no2)c1", "cell event count": 440},
      {"smiles": "O=C(CCN1C(=O)COc2ccccc21)NCCCN1CCN(c2ccc(F)cc2)CC1", "cell event count": 117},
      {"smiles": "COC(=O)c1ccc2c(=O)n(Cc3ccco3)c(SCC(=O)Nc3ccc(C)c(Cl)c3)nc2c1", "cell event count": 138},
      {"smiles": "O=C(CN1CCC(n2nnc3cc(F)ccc32)CC1)Nc1ccc2c(c1)CCC2", "cell event count": 210},
      {"smiles": "O=C(CSc1nc2sc3c(c2c(=O)n1-c1ccccc1)CCCC3)NCc1ccco1", "cell event count": 25},
      {"smiles": "COc1ccccc1N1CCN(C(=O)CCn2c(=O)[nH]c3ccsc3c2=O)CC1", "cell event count": 206},
      {"smiles": "O=C(COc1ccc(S(=O)(=O)N2CCCC2)cc1Cl)NC1CC1", "cell event count": 355},
      {"smiles": "CCn1c(C(=O)NCCCN2CCc3ccccc3C2)cc2sccc21", "cell event count": 16},
      {"smiles": "Cc1cccc(-c2nc(CN3CCCC(C(=O)NC4CCC(C)CC4)C3)c(C)o2)c1", "note": "(stereo not given)", "cell event count": 5}
    ]}
  ]
}
